In PubChem BioAssay (Tox21):
Records with an inconclusive call do not appear. Calls of active or inactive are those of the source. Calls follow the shape of the dose curve; as a rule, active = well fitted cell-killing curve with a large enough effect in the repeat runs; inconclusive = weak or mixed curves, or effect the other way; inactive = flat fitted curve, though single readings scatter.

Assay: qHTS assay to identify small molecule agonists of the sonic hedgehog signaling (Shh) pathway - cell viability counter screen (AID 1259366); also: nearly all actives have a fitted effect of over 50% in size
Conditions: NIH/3T3 Gli1-Luc viability, CellTiter-Fluor, 24 h; series mostly up to 92.4 µM; viability change, negative = cytotoxic: at the top concentration
Description: National Center for Advancing Translational Sciences [NCATS]
NIH Chemical Genomics Center [NCGC]
U.S. Environmental Protection Agency [EPA]
National Institutes of Environmental Health Sciences [NIEHS]
National Toxicology Program [NTP]
U.S. Food and Drug Administration [FDA]
The sonic hedgehog (Shh) pathway is essential for normal embryonic development. Dysregulation of the Shh pathway can cause severe developmental defects in organs. Therefore chemicals that interfere with the pathway are potential developmental toxicants. A cell line designated 3T3Gli1-Luc (DMB/OARSA/CFSAN/FDA, Laurel, MD), a NIH/3T3 derived clone containing stably integrated Gli1-Luc reporter is used to detect chemical interference of the Shh pathway, by changes in the expression of the firefly Luc gene under the control of the Gli1 transcriptional response element. This cell line was used to screen Tox21 libraries for identifying and prioritizing the potential developmental toxicants that interfere Shh pathway. The cytotoxicity of the compounds was tested in parallel by measuring the cell viability using CellTiter-Fluor assay system (Promega, Madison, WI) in the same wells.
Tox21 Assay Protocol Summary:
3T3 Gli1-Luc cells were dispensed at 2,000 per well in 5uL of culture medium into white solid bottom 1536-well plates (Greiner Bio-One, Monroe, NC) using a Multidrop Combi (Thermo Scientific, Waltham, MA) dispenser. The assay plates were incubated at 37 C and 5% CO2 for 4hr, and then 23nL of compounds dissolved in DMSO and positive control were transferred using a Pintool station (Wako, San Diego, CA). The assay plates were incubated at 37C and 5% CO2 for 24hr. For viability read, after 23hr of compound treatment, 1uL of CellTiter-Fluor reagent (Promega Corporation, Madison, WI) was added to each well of the assay plates using Flying Reagent Dispenser (FRD, Aurora Discovery, San Diego, CA) and incubated the assay plates at 37C for 1hr. The fluorescence signal was quantified using a ViewLux plate reader (Perkin Elmer, Shelton, CT).
% is scaled to controls: 0 for no effect and ±100 for the full control effect; potency is read from the fitted curve at half-maximal effect.

Row | Compound | viability change, negative = cytotoxic | Potency
1 | CCC(=O)O[C@]1(C(=O)COC)[C@@H](C)C[C@H]2[C@@H]3CCC4=CC(=O)C=C[C@]4(C)C3(F)[C@@H](O)C[C@@]21C (stereo not given in full) | 21.2% [at 42.5 µM] (inactive) | 
2 | CCCCCCCCS | 4.91% (inactive) | 
3 | O=C(O)CCc1nc2ccccc2[nH]1 | -2.83% [at 42.5 µM] (inactive) | 
4 | C/C(=C\C(C)CC(C)CC(C)C)C1CC(=O)OC1=O (stereo not given) | -2.18% (inactive) | 
5 | O=C(O)c1ccccc1[N+](=O)[O-] | 1.12% (inactive) | 
6 | COc1ccc(/C(C)=C/C(=O)O)c(OC)c1 | 0.46% [at 42.5 µM] (inactive) | 
7 | CCC(C(=O)O)c1ccc(N2Cc3ccccc3C2=O)cc1 (stereo not given) | -4.76% [at 42.5 µM] (inactive) | 
8 | O=C1CCCN1CCO | 1.36% (inactive) | 
9 | CC(C(=O)O)c1ccc(/C=C2\CCCCC2=O)cc1 (stereo not given) | -1.66% [at 42.5 µM] (inactive) | 
10 | CCCOC(C)=O | 0.494% (inactive) | 
11 | COc1ccc(/C=C/S(=O)(=O)NC(=O)c2ccc(C)cc2Cl)cc1 | -1.21% (inactive) | 
12 | O=C(OCCOCCOCCOC(=O)c1ccccc1)c1ccccc1 | 0.0132% (inactive) | 
13 | CC(C)CCCCCCCOC(=O)c1ccc(C(=O)OCCCCCCCC(C)C)c(C(=O)OCCCCCCCC(C)C)c1 | -7.65% (inactive) | 
14 | O=C(c1ccco1)N1CCNCC1 | 0.0172% [at 42.5 µM] (inactive) | 
15 | C(/C=C/C=C/Nc1ccccc1)=Nc1ccccc1 | 18.5% (inactive) | 
16 | COc1ccc(CN(CCN(C)C)c2ncccn2)cc1 | 3.26% [at 42.5 µM] (inactive) | 
17 | CCC(C)CCCC(C)(C)O (stereo not given) | 2.33% (inactive) | 
18 | CC(CN=Cc1ccccc1O)N=Cc1ccccc1O (stereo not given) | -11.6% (inactive) | 
19 | CCCCCCCCC(=O)OCC(C)OC(=O)CCCCCCCC (stereo not given) | 3.66% (inactive) | 
20 | CCCCCO | -8.81% (inactive) | 

Row | Compound | viability change, negative = cytotoxic | Potency
21 | O=c1c2ccccc2oc2ccccc12 | -2.14% (inactive) | 
22 | Cc1cccc(C)c1NC(=O)CN1CCCC1 | -0.0464% [at 42.5 µM] (inactive) | 
23 | C[C@H](CN1CCCC1)C(=O)c1ccc(C(F)(F)F)cc1 | 5.11% [at 42.5 µM] (inactive) | 
24 | C[Si](C)(C)O[Si](C)(C)O[Si](C)(C)C | -1.58% (inactive) | 
25 | O=C(OCCCCCOC(=O)c1ccccc1)c1ccccc1 | 0.183% (inactive) | 
26 | CCOc1ccc2c(c1)C(C)CC(C)(C)N2 (stereo not given) | -1.74% (inactive) | 
27 | CC(C)(C)N | 0.919% (inactive) | 
28 | Cc1ccccc1CCO | -6.23% (inactive) | 
29 | CC(C)(C)c1cc(C=O)cc(C(C)(C)C)c1O | -1.68% [at 42.5 µM] (inactive) | 
30 | O=C(Nc1ccc2c(c1)Cc1ccccc1-2)C(F)(F)F | 10% (inactive) | 
31 | C/C=C1\[C@H]2C=C(C)C[C@]1(N)c1ccc(=O)[nH]c1C2 | -3.15% [at 42.5 µM] (inactive) | 
32 | CC(C)(O)C(=O)O | 6.18% (inactive) | 
33 | Cc1cc(SC2=C(O)C[C@@](CCc3ccc(N)cc3)(C(C)C)OC2=O)c(C(C)(C)C)cc1CO | 4.67% (inactive) | 
34 | OCCCO | 1.29% (inactive) | 
35 | C=CCCC | 4.64% (inactive) | 
36 | O=C(O)c1cc(C(=O)O)cc([N+](=O)[O-])c1 | 0.478% (inactive) | 
37 | O=P(c1ccccc1)(c1ccccc1)c1ccccc1 | -13.4% (inactive) | 
38 | C1=COCCC1 | -0.527% (inactive) | 
39 | O=C1c2ccccc2C(=O)C1c1ccc2cc(S(=O)(=O)O)cc(S(=O)(=O)O)c2n1 |  | 29.5 µM (active)
40 | NC(=O)c1cc[n+](CC2=C(C(=O)[O-])N3C(=O)[C@@H](NC(=O)Cc4cccs4)[C@H]3SC2)cc1 | 0.54% [at 42.5 µM] (inactive) | 
